Measured values as given in PubChem BioAssay (NCI).
This is part of a sample that, as a whole, favours compounds with a hit. Of some 83,000 tested, about 20% had one in any assay.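 48-hour exposure, single concentration, 96-well plates; percent growth endpoint where 0 means no net growth. Active: below 10.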 Values without a mark were called inactive. The source made the active and inactive calls.

System: MDA-MB-468 breast
Test: NCI-60 one-dose screen, 48 h (100 = growth as untreated, 0 = no growth, -100 = all killed)
Details: 10 µM unless noted

For `O=C(NNC(=O)N1c2ccccc2C=Cc2ccccc21)c1ccccc1`, which growth is on record?
The growth was 98.9%.

For `O=C1OC(=O)C2C1C1(Cl)C(Cl)=C(Cl)C2(Cl)C2C(=O)OC(=O)C21` (stereo not given), which growth is on record?
The growth was 94.3%.

Which growth does the source give for `Cc1nc2ccc(C(=O)NCc3cc(C(=O)O)c(C)o3)cc2nc1C` here?
The growth was 98.7%.

For `COc1cc2c(cc1OC)C(Sc1ccc(C)cc1)c1c(nc(N)c(C#N)c1N)O2` (stereo not given), which growth is on record?
The growth was -46.7% (active).

For `COc1ccc2c(c1)CC/C(=C\c1cncc(Br)c1)C2=O`, which growth is on record?
Its growth is 99.4%.

`Cc1cccc(/C=C/c2nn3c(-c4ccco4)nnc3s2)c1` was tested. Which growth did it give?
The growth was 93.9%.

`CC(=O)c1nc2ccccc2n1CC(=O)c1cccc(Cl)c1` was tested. Which growth did it give?
Its growth is 32.7%.

How did the growth turn out when `C/C(Cc1ccc(Cl)cc1)=C(\c1ccc(OCCCN(C)C)cc1)c1ccc(OC(=O)Cc2ccccc2)cc1` was run?
Its growth is 111%.

`CC(C)C(C)(C)C(=O)C(C)(C)C(C)(C)C` was tested. Which growth did it give?
The growth was 90.1%.

For `CN(CCn1sc(=O)n(Cc2ccccc2)c1=O)Cc1ccc2c(Cl)cc(Cl)c(O)c2n1`, which growth is on record?
Its growth is 42.4%.

`N/C(=N\c1nc2ccccc2s1)NC(=O)Nc1cccc2ccccc12` was tested. Which growth did it give?
Its growth is 3.96% (active).

For `C=C(c1ccc(N(C)C)cc1)c1ccc(N(C)C)cc1`, which growth is on record?
Its growth is -30.9% (active).

`O=S(=O)(O)c1ccc2c(c1)Sc1cc(S(=O)(=O)O)ccc1O2` was tested. Which growth did it give?
The growth was 107%.

Which growth does the source give for `Cc1cccc(NC(=O)c2sc3nc4c(cc3c2N)CCC4)c1C` here?
The growth was 10.6%.

How did the growth turn out when `N#CCNc1ccccc1N` was run?
The growth was 108%.

`COc1ccc(/C(C)=N/NC(=O)c2ccc(S(C)(=O)=O)cc2)cc1OC` was tested. Which growth did it give?
The growth was 95.7%.

Which growth does the source give for `COc1ccc(-c2cn[nH]c2-c2cc(OC)c3c(c2)OCCO3)cc1` here?
The growth was 5.64% (active).

With `Cc1cc(NC(=O)c2ccc(C)c(Nc3nccc(-c4cccnc4)n3)c2)cc(-n2cnc(C)c2)c1` as the compound, how does the growth read?
The growth was -18.1% (active).

How did the growth turn out when `CCC(=O)Oc1ccc(OC)cc1` was run?
The growth was 106%.

With `CCCC(=O)c1cc(C)ccc1OC` as the compound, how does the growth read?
The growth was 113%.

`O=S(=O)(Nc1ccc(Br)cc1)c1ccc(-c2cnc(C3CC3)o2)cc1` was tested. Which growth did it give?
Its growth is -12.4% (active).

Which growth does the source give for `O=C(Nc1cccc(-n2cc(-c3ccncc3)c(-c3ccc(O)c(Cl)c3)n2)c1)Nc1cccc(C(F)(F)F)c1` here?
Its growth is 18.5%.

For `CC1(O)CC(c2nc(-c3ccc4ccc(-c5ccccc5)nc4c3)c3c(N)nccn23)C1` (stereo not given), which growth is on record?
Its growth is 25%.

How did the growth turn out when `Nc1cc(-c2nc3sccn3c2-c2ccnc(NCCCNS(=O)(=O)c3ccc(F)cc3)n2)ccc1F` was run?
Its growth is 41.7%.

How did the growth turn out when `CC1(C)CC(=O)c2c(nn(-c3ccc(Br)cc3)c2-c2cn(-c3ccccc3)nc2-c2cccnc2)C1` was run?
The growth was 107%.

Which growth does the source give for `Fc1ccc(/C=C/c2cc(/C=C/c3ccc(F)cc3)n(-c3cc(F)cc(F)c3)n2)cc1` here?
Its growth is 108%.

For `Cc1ccc2c(n1)C(=O)C(Oc1ccc(F)cc1)=CC2=O`, which growth is on record?
The growth was 87.7%.

For `CC1Cc2ccccc2O1` (stereo not given), which growth is on record?
The growth was 120%.

For `Cc1ccc(-n2nc3c(c(C#N)c2=O)CC(c2ccccc2Cl)C([N+](=O)[O-])=C3O)cc1` (stereo not given), which growth is on record?
Its growth is 114%.

For `CN1CCN(CCCOc2ccc3nc(Nc4ccc(F)c(F)c4)ccc3c2)CC1`, which growth is on record?
The growth was 9.52% (active).

`O=C(/C=C/C12c3ccccc3C(c3ccccc31)C1C(=O)NC(=O)C12)c1ccc(Cl)cc1Cl` (stereo not given) was tested. Which growth did it give?
Its growth is 23.8%.

How did the growth turn out when `COc1ccc(-c2nc3sc(-c4ccccc4)c(-c4ccccc4)n3c2/C=C/c2ccc(F)cc2)cc1` was run?
Its growth is 82.7%.

`CCOC(=O)c1c(C)[nH]c(C(=O)CCC(=O)OC)c1C` was tested. Which growth did it give?
The growth was 114%.

For `CC1SC(c2ccccc2O)N(NC(=O)CCC(=O)c2nc3ncccc3[nH]2)C1=O` (stereo not given), which growth is on record?
Its growth is 88.1%.

For `CCOc1ccc(Br)cc1/C=C(\C#N)c1ccc([N+](=O)[O-])cc1`, which growth is on record?
The growth was 51.7%.

How did the growth turn out when `COC(=O)[C@]12CC[C@@H](C)[C@H](C)[C@@H]1C1=CC[C@@H]3[C@@]4(C)CC(=O)[C@H](O)[C@@]5(C)COC(=C45)C[C@@]3(C)[C@]1(C)CC2` was run?
Its growth is -83.9% (active).

For `COc1cc2c(cc1-c1c(C)noc1C)ncc1nc(C3CCC(F)(F)CC3)n([C@H](C)COC(F)F)c12`, which growth is on record?
Its growth is 33.6%.

`CC1OC(O[C@@H]2[C@H](O)C(CO)OC(O[C@H]3COC(O[C@H]4CC[C@]5(C)[C@H]6CC[C@]78OC[C@@]9(CC[C@](C)(C=O)C[C@H]97)C(=O)C[C@@]8(C)[C@]6(C)CC[C@H]5C4(C)C)[C@@H](O)[C@@H]3O)[C@H]2OC2OC[C@@H](O)[C@@H](O)[C@@H]2O)[C@@H](O)[C@@H](O)[C@H]1O` (stereo not given in full) was tested. Which growth did it give?
The growth was 104%.

Which growth does the source give for `Cc1ccc(Cc2cnc(NC(=O)/C=C/c3cccc(C)c3)s2)cc1` here?
Its growth is 1.34% (active).

With `COc1ccc2nc3ccccc3c(NCc3ccc(C)cc3)c2c1` as the compound, how does the growth read?
The growth was -18.6% (active).
